Assay outcomes from PubChem BioAssay.
Most compounds without a hit are left out; they make up all but 4.1% or so of the library.
NLRP3 yeast inh: blocks the NALP3 inflammasome reconstituted in yeast | AID 2825 | inhibition, % at 10 µM | Yeast reconstituted NLRP3/ASC/caspase-1, beta-gal luminescence, 24 h | 0.39% of 330,000 active;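 active = inhibition of 50% or more; inactive = inhibition below 50%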
tim23-1 inh: inhibits growth of tim23-1 mutant yeast; inhibition, % at 20 µM; S. cerevisiae tim23-1 growth, BacTiter-Glo luminescence, 24 h; 1.3% of 330,000 active;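 active = growth inhibition of the mutant yeast at or above 50%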;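 note: temperature-sensitive mutant grown at 25 °C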
tim10-1 inh: growth inhibitors of tim10-1 mutant yeast; 2.2% of 330,000 active; inhibition, % at 20 µM; AID 463190; S. cerevisiae tim10-1 ts strain growth, BacTiter-Glo, 24 h;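 active = inhibition of at least 40%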;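 note: mutant grown at 25 °C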
NALP1 yeast inh: inhibitors of NALP1 inflammasome in yeast. inhibition, % at 10 µM. 0.61% of 280,000 active. AID 2071. S. cerevisiae NALP1/ASC/caspase-1 growth, X-gal OD620, 72 h; in the data active = inhibition mostly above about 24%, no sharp cut-off; inactive = mostly below about 32%
TIM10 inh: growth inhibitors of TIM10 yeast strain; S. cerevisiae TIM10 strain growth, BacTiter-Glo luminescence, 24 h; 1.4% of 330,000 active; inhibition, % at 10 µM;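 active = inhibition of 40% or more at the single tested concentration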;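 note: wild-type TIM10 isogenic control strain grown at permissive 25 °C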
NALP3 confirm: NALP3 inhibition confirmation in yeast; shares compounds with NLRP3 yeast inh; yeast expressing human NALP3, luminescence; inhibition, % at 10 µM; 81% of 1,300 active; AID 435006; in the data active = inhibition above about 48%
Casp1-ASC yeast: active in yeast caspase-1-ASC counter-screen for NALP3 inhibitors | yeast expressing Caspase-1-ASC, luminescence counter screen | shares compounds with NLRP3 yeast inh | AID 488784 | inhibition, % at 10 µM | 66% of 1,000 active
NALP3 yeast rt: yeast NALP3 inhibition, confirmed on retest. inhibition, % at 10 µM. 53% of 1,000 active. yeast expressing human NALP3, luminescence read-out. shares compounds with NLRP3 yeast inh
Hits are given with their value. Cut-off read from the data, not from the text of the source, unless noted: active = inhibition above about 50%; inactive = the rest.

`CC1CCN(c2cc(Br)c([N+](=O)[O-])cc2F)CC1` gave NLRP3 yeast inh 68, tim23-1 inh inactive, tim10-1 inh inactive, TIM10 inh inactive, NALP3 confirm 73, Casp1-ASC yeast 77 and NALP3 yeast rt 58.
CCN(CC)C(=O)c1ccc(NC(=O)CCCSc2ccccc2)cc1 was read as NLRP3 yeast inh inactive, tim23-1 inh inactive, tim10-1 inh inactive, NALP1 yeast inh inactive and TIM10 inh inactive.
For O=C1NC(=S)NC(=O)C1=Cc1ccc(Br)s1 the results were NLRP3 yeast inh inactive, tim23-1 inh inactive, tim10-1 inh inactive, NALP1 yeast inh inactive and TIM10 inh inactive.
O=[N+]([O-])c1cc(F)c(N2CCCC2)cc1Br was read as NLRP3 yeast inh 67, tim23-1 inh inactive, tim10-1 inh inactive, NALP1 yeast inh inactive, TIM10 inh inactive, NALP3 confirm 82, Casp1-ASC yeast 80 and NALP3 yeast rt 64.
Cc1cc2oc(=O)cc(-c3cc4ccccc4o3)c2cc1OC(=O)N(C)C was read as NLRP3 yeast inh inactive, tim23-1 inh inactive, tim10-1 inh inactive, NALP1 yeast inh inactive and TIM10 inh inactive.
For CCN(CCNc1ccc([N+](=O)[O-])c2cccnc12)S(=O)(=O)c1ccc(Cl)cc1 the results were NLRP3 yeast inh 50, tim23-1 inh inactive, tim10-1 inh inactive, NALP1 yeast inh inactive, TIM10 inh inactive, NALP3 confirm 65, Casp1-ASC yeast inactive and NALP3 yeast rt inactive.
Screening C[C@]12CC[C@@H](O)C[C@@H]1CC[C@@H]1[C@@H]2CC[C@]2(C)C(=O)CC[C@@H]12 returned NLRP3 yeast inh 56, tim23-1 inh inactive, tim10-1 inh inactive, NALP1 yeast inh inactive, TIM10 inh inactive, NALP3 confirm 67, Casp1-ASC yeast 60 and NALP3 yeast rt 61.
For C[C@]12CCC3C(CC[C@H]4C[C@@H](O)CC[C@]34C)C1C/C(=N/O)[C@@H]2O (stereo partly specified) the results were NLRP3 yeast inh inactive, tim23-1 inh inactive, tim10-1 inh inactive and TIM10 inh inactive.
CC(=O)O[C@H]1CC[C@@]2(C)C(=CC[C@@H]3[C@@H]2CC[C@]2(C)C(=O)CC[C@@H]32)C1 was read as NLRP3 yeast inh 58, tim23-1 inh inactive, tim10-1 inh inactive, TIM10 inh inactive, NALP3 confirm 59, Casp1-ASC yeast 59 and NALP3 yeast rt inactive.
`C[C@]12CCC3C(CC[C@H]4C[C@H](O)CC[C@]34C)C1CC(=O)[C@@H]2O` (stereo partly specified) gave NLRP3 yeast inh inactive, tim23-1 inh inactive, tim10-1 inh inactive and TIM10 inh inactive.
Screening Fc1ccc(C(OCCN2CCN(CCCc3ccccc3)CC2)c2ccc(F)cc2)cc1 returned NLRP3 yeast inh 50, tim23-1 inh inactive, tim10-1 inh inactive, TIM10 inh inactive and NALP3 confirm 59.
`C[C@]12CC[C@H](O)CC1=CCC1C2CC[C@@]2(C)C1CC[C@@H]2OCc1ccccc1` (stereo partly specified) gave NLRP3 yeast inh inactive, tim23-1 inh inactive, tim10-1 inh inactive and TIM10 inh inactive.
`CC(C)c1ccc(C2NCc3ccccc3-n3cccc32)cc1` (stereo unspecified) gave NLRP3 yeast inh 64, tim23-1 inh inactive, tim10-1 inh inactive, NALP1 yeast inh 38, TIM10 inh inactive, NALP3 confirm inactive, Casp1-ASC yeast 60 and NALP3 yeast rt 58.
For C[C@]12CCC3[C@@H](CCC4=CC(=O)CC[C@@]43CO)C1CCC2=O (stereo partly specified) the results were NLRP3 yeast inh inactive, tim23-1 inh inactive, tim10-1 inh inactive, NALP1 yeast inh inactive and TIM10 inh inactive.
For CCC(=O)c1ccc(OCC(=O)N2CCN(CC(=O)Nc3ccccc3C(F)(F)F)CC2)cc1 the results were NLRP3 yeast inh inactive, tim23-1 inh inactive, tim10-1 inh inactive and TIM10 inh inactive.
CC(=NCCC(c1ccccc1)c1ccccc1)c1c(O)n(C)c(=O)n(C)c1=O was read as NLRP3 yeast inh inactive, tim23-1 inh inactive, tim10-1 inh inactive, NALP1 yeast inh inactive and TIM10 inh inactive.
For CC[C@]12CC[C@H](O)CC1=CCC1C2CC[C@]2(C)C(=O)CCC12 (stereo partly specified) the results were NLRP3 yeast inh 67, tim23-1 inh inactive, tim10-1 inh inactive, TIM10 inh inactive and NALP3 confirm 60.
For Cc1ccc(OC(F)F)c(N2C(=O)C3C4CCC(O4)C3C2=O)c1 (stereo unspecified) the results were NLRP3 yeast inh inactive, tim23-1 inh inactive, tim10-1 inh inactive and TIM10 inh inactive.
For CC(=O)N1CCN(CCN=Cc2c(O)n(-c3ccc(C)cc3)c(=S)[nH]c2=O)CC1 the results were NLRP3 yeast inh inactive, tim23-1 inh inactive, tim10-1 inh inactive, NALP1 yeast inh inactive and TIM10 inh inactive.
For Nc1c2c(nc3sc4c(c13)CCCCC4)CCCC2 the results were NLRP3 yeast inh 63, tim23-1 inh inactive, tim10-1 inh inactive, NALP1 yeast inh 67, TIM10 inh inactive, NALP3 confirm 79, Casp1-ASC yeast inactive and NALP3 yeast rt inactive.
For O=[N+]([O-])c1ccc(N2CCCCCC2)c2ncccc12 the results were NLRP3 yeast inh 54, tim23-1 inh inactive, tim10-1 inh inactive, NALP1 yeast inh inactive, TIM10 inh inactive, NALP3 confirm 56, Casp1-ASC yeast 53 and NALP3 yeast rt 52.
For CCN(CC)C(=O)c1ccc2c(c1)C1C=CCC1C(C(=O)O)N2 (stereo unspecified) the results were NLRP3 yeast inh inactive, tim23-1 inh inactive, tim10-1 inh inactive, NALP1 yeast inh inactive and TIM10 inh inactive.
For C[C@]12CCC3C(CC[C@H]4C[C@H](OC(=O)c5cccnc5)CC[C@]34C)C1CCC2=O (stereo partly specified) the results were NLRP3 yeast inh 54, tim23-1 inh inactive, tim10-1 inh inactive, TIM10 inh inactive and NALP3 confirm 60.
COC(=O)C1=C(c2ccc(OC(F)(F)F)cc2)C[C@@H]2CC[C@H]1N2C(=O)N1CCCC1 was read as NLRP3 yeast inh inactive, tim23-1 inh inactive, tim10-1 inh inactive and TIM10 inh inactive.
COc1ccc(-n2c(O)c(C=NCCN3CCN(C(C)=O)CC3)c(=O)[nH]c2=S)cc1 was read as NLRP3 yeast inh 53, tim23-1 inh inactive, tim10-1 inh inactive, NALP1 yeast inh inactive, TIM10 inh inactive, NALP3 confirm 67, Casp1-ASC yeast inactive and NALP3 yeast rt inactive.
`C[C@]12CCC3C(CC[C@H]4C[C@H](O)CC[C@]34C)C1CCC2=O` (stereo partly specified) gave NLRP3 yeast inh 53, tim23-1 inh inactive, tim10-1 inh inactive, TIM10 inh inactive and NALP3 confirm 68.
